From PubChem BioAssay
Rows were chosen to be rich in hits. Some 1.3% of all compounds tested hit in one or more screens of this group.
LANA-H2B inh: blocks KSHV LANA binding to histone H2A/H2B. Q9QR71. cell-free LANA-H2A/H2B peptide, fluorescence polarization. inhibition, % (test concentration not listed). 320,000 tested, 0.6% active. AID 2629; in the data active = inhibition mostly above about 10%, no sharp cut-off; inactive = mostly below about 6.7%
Target sequence (Q9QR71 whole entry, looked up): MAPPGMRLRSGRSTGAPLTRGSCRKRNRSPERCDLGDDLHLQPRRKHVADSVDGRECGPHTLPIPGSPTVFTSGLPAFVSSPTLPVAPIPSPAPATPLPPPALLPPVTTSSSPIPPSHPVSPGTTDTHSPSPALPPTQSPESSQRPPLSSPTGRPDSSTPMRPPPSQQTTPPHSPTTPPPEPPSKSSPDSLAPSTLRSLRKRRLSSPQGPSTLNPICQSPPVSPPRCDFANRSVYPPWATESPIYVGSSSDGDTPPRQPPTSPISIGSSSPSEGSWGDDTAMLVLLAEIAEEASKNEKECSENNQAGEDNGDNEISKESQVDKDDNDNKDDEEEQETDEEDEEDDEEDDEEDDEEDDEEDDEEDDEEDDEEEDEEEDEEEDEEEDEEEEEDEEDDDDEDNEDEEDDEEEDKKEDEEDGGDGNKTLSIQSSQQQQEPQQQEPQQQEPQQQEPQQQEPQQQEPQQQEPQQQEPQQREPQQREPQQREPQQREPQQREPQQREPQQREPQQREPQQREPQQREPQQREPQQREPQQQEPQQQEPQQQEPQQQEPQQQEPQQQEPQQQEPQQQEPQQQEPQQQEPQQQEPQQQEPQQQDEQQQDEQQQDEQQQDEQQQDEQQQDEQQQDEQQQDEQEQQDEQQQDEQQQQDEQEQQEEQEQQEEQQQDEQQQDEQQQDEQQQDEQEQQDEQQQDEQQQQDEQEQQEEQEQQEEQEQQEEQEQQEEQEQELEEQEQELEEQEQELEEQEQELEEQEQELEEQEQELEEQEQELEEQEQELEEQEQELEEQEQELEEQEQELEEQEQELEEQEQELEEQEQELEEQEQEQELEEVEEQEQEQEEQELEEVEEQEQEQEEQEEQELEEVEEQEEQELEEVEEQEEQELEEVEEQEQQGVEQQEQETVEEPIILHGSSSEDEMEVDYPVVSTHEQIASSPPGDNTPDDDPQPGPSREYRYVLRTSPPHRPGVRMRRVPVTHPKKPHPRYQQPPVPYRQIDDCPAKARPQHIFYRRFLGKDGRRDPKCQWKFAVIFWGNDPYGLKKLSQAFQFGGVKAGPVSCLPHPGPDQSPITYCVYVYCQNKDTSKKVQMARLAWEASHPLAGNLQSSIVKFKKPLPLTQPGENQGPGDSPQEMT
C-LANA FP: blocks KSHV LANA C-terminal domain binding to DNA; MBP-C-LANA/FAM-LBS DNA binding, fluorescence polarization; inhibition, % at 9 µM; 340,000 tested, 0.078% active;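 active = highest replicate inhibition at or above 60% at 9 µM, even if other replicates fall short; inactive = all replicates below 60% inhibition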
Keap1 Nrf2 FP: inhibitors of human Keap1-Nrf2 protein-protein interaction; Keap1 Kelch-Nrf2 peptide fluorescence polarization, 1536-well; inhibition, % at 9.4 µM; 340,000 tested, 0.15% active; AID 504523; in the data active = inhibition above about 12%;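 also: human Keap1 Kelch domain with fluorescein labeled Nrf2 9mer peptide probe; higher means more block of Keap1 binding to Nrf2 peptide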
cardiac RTF act: increases calcium sensitivity of human cardiac regulated thin filaments. AID 493008. activation, % at 7.2 µM. P19429+P45379. 340,000 tested, 0.24% active. IANBD-labeled TnC RTF fluorescence at EC20 calcium; 0% EC20 calcium, 100% full calcium;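 active = activation above the mean over all tested compounds plus 3 SD, cut at about 30% in these data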;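 also: rise in fluorescence read as greater calcium sensitivity of cardiac thin filaments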
eLon inh: inhibitors of E. coli Lon protease; 360,000 tested, 0.42% active; P0A9M0; inhibition, % at 7.94 µM; purified E. coli Lon protease, fluorescence polarization; in the data active = inhibition above about 13%, passing the limit was not always enough
RTF Ca sens inh: cardiac RTF calcium desensitization; P19429+P45379; IANBD-labeled cardiac RTF, Ca2+ fluorescence; 340,000 tested, 0.12% active; inhibition, % at 7.15 µM; AID 493244;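 active = inhibition above the mean inhibition of all tested compounds plus 3 SD, cut at about 17% in these data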;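 also: assay run at fixed EC70 calcium of 1.6 mM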
Hits are given with their value; - = inactive; . = no result given; + = active, no number; ! = not active in a repeat.

SMILES | LANA-H2B inh | C-LANA FP | Keap1 Nrf2 FP | cardiac RTF act | eLon inh | RTF Ca sens inh
CCOc1ccc(N(CC(=O)NCCc2ccccc2)S(=O)(=O)c2ccccc2)cc1 | - | - | - | - | - | -
CCOC(=O)CN1C(=O)S/C(=C/c2ccco2)C1=O | - | - | - | - | - | -
CCOC(=O)c1c(C)[nH]c(C(=O)OCC(=O)N2CCc3ccccc32)c1C | - | - | - | - | - | -
COc1ccc(C(=O)COC(=O)C(CCSC)NS(=O)(=O)c2ccc(Cl)cc2)cc1 (stereo unspecified) | 175.5 | - | - | - | - | -
O=C(COC(=O)c1ccc(O)cc1)Nc1ccc2c(c1)OCCO2 | - | - | - | 30 | - | -
O=C(COc1ccc(Cl)cc1)NCc1ccccc1 | - | - | - | 152 | - | -
CC(=O)Nc1cccc(NC(=O)c2cccc(-c3ccc(O)cc3)c2)c1 | - | - | - | - | - | -
O=C1/C(=C\c2ccco2)SC(=S)N1c1ccc(O)cc1 | - | - | - | - | - | -
COc1ccc(CN(C)C(=O)[C@H]2O[C@@H](n3cnc4c(N)ncnc43)[C@H](O)[C@@H]2O)cc1OC | . | . | . | . | - | .
COc1cc(OC)c(NC(=S)NCc2ccccc2)cc1Cl | - | - | - | - | - | -
O=C(COc1ccc(Cl)cc1)NNC(=O)c1ccncc1 | 39 | - | - | - | - | -
CC1=CC2=NC(=O)CC(C)(C(=O)N(CC(=O)NC3CCCC3)c3ccccc3C)N2C=C1 (stereo unspecified) | 11 | - | - | - | - | -
NC(=O)C1CCN(c2nc(-c3cccnc3)cs2)CC1 | - | - | 13 | - | - | -
COc1ccc(OC)c(N(CC(=O)NCc2ccccn2)S(C)(=O)=O)c1 | - | - | - | - | 31.0 | -
CCOC(=O)c1ccc(NC(=O)CCCN2C(=O)NC3(CCCC3)C2=O)cc1 | 12.4 | - | - | - | - | -
COc1cccc(CNC(=O)COC(=O)CCS(=O)(=O)c2ccc(C)cc2)c1 | . | - | - | - | - | -
CCC(CC)NC(=O)COn1nnc2ccc(S(=O)(=O)N3CCOCC3)cc21 | - | - | - | - | - | -
O=C(CN(C(=O)c1csnn1)c1cccc2ccccc12)NCc1ccc(F)cc1 | 20 | - | - | - | - | -
CCOc1cc(C(=O)N(C)CC(=O)Nc2cccc3ccccc23)ccc1OC | - | - | - | - | - | -
CC(Oc1ccc(Cl)cc1)C(=O)Nc1nccs1 (stereo unspecified) | 21.2 | - | - | - | - | -
CCCN1CC=C2C(C#N)=C(N)C(C#N)(C#N)C(c3cccc(OC)c3OC)C2C1 (stereo unspecified) | 17 | - | - | 53 | - | -
O=S(=O)(c1cnc[nH]1)N1CCN(c2ccc(Cl)cc2)CC1 | - | - | - | - | - | -
Cc1nc2sccn2c(=O)c1Br | - | - | - | - | - | -
CCOC(=O)C1C(=O)NC(SCC(N)=O)=C(C#N)C1c1ccccc1OCC (stereo unspecified) | - | - | - | 38 | - | -
CC(=O)Nc1sc(C)c(C)c1C(=O)OCC(=O)Nc1cccc(C)c1 | - | - | - | - | - | -
SMILES | LANA-H2B inh | C-LANA FP | Keap1 Nrf2 FP | cardiac RTF act | eLon inh | RTF Ca sens inh
CCOc1cc2c(cc1OCC)C(C(=O)O)C(c1cc(Br)c(O)c(OC)c1)N(C)C2=O (stereo unspecified) | 15 | - | - | - | - | -
COc1cc(/C=C2/SC(=S)N(Cc3ccccc3)C2=O)cc(Cl)c1O | - | - | - | 71.3 | - | -
CCOC(=O)CN1C=C(c2ccc3ccccc3n2)C(C[N+](=O)[O-])c2ccccc21 (stereo unspecified) | - | - | - | 35.9 | 115.4 | -
Cc1cnc(NC(=O)c2ccc(-c3ccc([N+](=O)[O-])cc3)o2)s1 | - | - | - | - | - | -
Cc1cc(/C=C2\NC(=S)N(C)C2=O)ccc1N1CCCC1 | - | - | - | 87 | - | -
CC(=O)C[C@H](O)CC(=O)[C@@H]1OC(=O)[C@H](C)C/C=C\Cc2ccccc21 | + | - | - | - | - | -
CCN(CC)c1ccc(/C=C(/C#N)C(=O)NCc2ccccc2)o1 | - | - | - | 110.6 | - | -
